# Results taken from PubChem BioAssay (NCI).
# Compounds without any hit were thinned out: in the full panel of roughly 83,000, 20% have a hit.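 For each line, cells grew in 96-well plates with the test compound present at a single concentration for 48 hours.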 Unmarked numbers belong to inactive results. Calls of active or inactive are those of the source. The calls were made as follows: active = growth percent below 10; inactive = the rest.
# System: SNB-75 CNS
# Test: NCI-60 one-dose screen, 48 h (100 = growth as untreated, 0 = no growth, -100 = all killed)
# Details: 10 µM unless noted
row,SMILES,growth
1,N#Cc1c(NC(=O)c2ccc([N+](=O)[O-])o2)[n+]([O-])c2cc(F)c(F)cc2[n+]1[O-],114%
2,CC(C)(C)OC(=O)N1C/C(=C\c2cccs2)C(=O)/C(=C/c2cccs2)C1,78.9%
3,CC(Cc1nnc(SCC(=O)Nc2ccc(I)cc2)n1N)c1ccccc1 (stereo not drawn),260%
4,COC(=O)CC/C(C)=N\Nc1ccc([N+](=O)[O-])cc1,91.5%
5,COc1ccccc1OCC(=O)Nc1sc2c(c1C(N)=O)CCC2,86.8%
6,CC(=O)N1Cc2ccccc2C(C)Cc2cc(Cl)ccc21 (stereo not drawn),101%
7,COc1ccc(/C(=N/O)c2cc(OC)c(OC)c(OC)c2)c(OC)c1N,8.03% (active)
8,CC(C)CCC[C@@H](C)[C@H]1CC[C@H]2[C@@H]3CC[C@H]4C/C(=N/O)CC[C@]4(C)[C@H]3CC[C@]12C,96.9%
9,C/C(=N\NC(=O)CC#N)c1cc2cc(Cl)ccc2o1,91%
10,CCC#CC[C@H]1C/C=C2/C(=O)C=C[C@@H]2C/C=C\CCCC(=O)O1,38.7%
11,Cc1cc(C(=O)O)c(N)c(C)n1,89.4%
12,CCCCCCOc1ccc(C2(Cl)c3ccccc3N(C)c3ccccc32)cc1,63.3%
13,CC(C)N(Cc1ccc(CN(C(=O)CCl)C(C)C)cc1)C(=O)CCl,-60.5% (active)
14,COc1cc(-n2nc(C(=O)Nc3ccc(C(=O)O)cc3)nc2-c2ccccc2)cc(OC)c1OC,94.1%
15,NC(=O)NNC(=O)c1ccccc1,85.9%
16,CC1Cc2c(N(C)C)ncnc2N(C)c2ccc(O)cc21 (stereo not drawn),72.9%
17,O=S(=O)(NCCCNc1cc(-c2cn(-c3ccccc3)nc2-c2cccc(O)c2)ccn1)c1ccc(C(F)(F)F)cc1,31.5%
18,Cc1ccc(S(=O)(=O)N2CCC(C(=O)Nc3ccc(F)cc3F)CC2)cc1,93.2%
19,COc1ccc2c(c1)NC(=O)CN2c1nc(NC2CC2)nc2ccccc12,31.4%

row,SMILES,growth
1,C=C1C(=O)O[C@H]2[C@H]1CC/C(COC(=O)NCCc1cccc(OC)c1)=C\CC[C@@]1(C)O[C@@H]21,76.1%
2,COc1cc(-c2csc(NC(=O)c3cc(C(F)(F)F)cc(C(F)(F)F)c3)n2)cc(OC)c1OC,52.5%
3,Clc1nc(Cl)c2ncn(C/C=C/Cn3cnc4c(Cl)nc(Cl)nc43)c2n1,65%
4,Cc1ccc2c(c1)C(C)Cc1c(ncnc1-n1cnc3ccccc31)N2C (stereo not drawn),-10.3% (active)
5,CCN(CC)S(=O)(=O)c1ccc2[nH]c(=O)cc(C(=O)Nc3ccc(OC)cc3OC)c2c1,110%
6,COC(=O)CCCCCN=Cc1c(O)c(O)c(C(C)C)c2cc(C)c(-c3c(C)cc4c(C(C)C)c(O)c(O)c(C=NCCCCCC(=O)OC)c4c3O)c(O)c12,46.9%
7,CCC(=O)Oc1ccc2c(c1)CC[C@@H]1[C@@H]2CC[C@]2(C)C[C@H](OC(=O)CC)C[C@@H]12,46%
8,C=C1C(=O)O[C@H]2[C@H]1CC/C(COC(=O)NCc1cc(OC)cc(OC)c1)=C\CC[C@@]1(C)O[C@@H]21,59.3%
9,O=C(Nc1ccc(I)cc1)c1cc([N+](=O)[O-])ccc1O,57%
10,O=C(CNC(=O)c1cccc2ccccc12)Nc1ccccc1Oc1ccccc1,38.9%
11,O=C(/C=C/CN1CCOCC1)Nc1cc2c(Nc3ccc(F)c(Cl)c3F)ncnc2cc1OCCOC(F)F,21.5%
12,O=C(NCCc1c[nH]c2ccccc12)C1Cc2ccccc2CN1C(=O)c1ccco1 (stereo not drawn),106%
13,Nc1cc2c(cc1N)-c1cc(N)c(N)cc1C2,79.9%
14,COc1ccc(/C(=N\O)c2cc(OC)c(OC)c(OC)c2)c(OC)c1N,-8.55% (active)
15,CCC(c1ccc(OC)cc1)C(CC)c1ccc(O)c(CN2CCCC2)c1 (stereo not drawn),71.5%
16,CC(C)(C)c1cc(-c2nc3ccc(N4CCN(CCO)CC4)cc3[nH]2)cc(C(C)(C)C)c1O,67.2%
17,OCc1c(-c2ccccc2)nc2sccn12,122%
18,O=C(OCCCCOC(=O)n1cnc2ccccc21)n1cnc2ccccc21,96%
19,OC1CC2c3ccccc3C1c1ccccc12 (stereo not drawn),90.5%
